Results: PubChem BioAssay (NCATS)
Results filed as inconclusive are left out. A call without a number means that no potency is given here. Values without a mark were called inactive. Activity calls are given as the source filed them. Calls come from the whole dose curve; as a rule, active = well fitted curve in the direction sought with a large enough effect; inconclusive = small, poorly fitted or top-dose-only effect, or another doubt; inactive = no such curve, though single readings can be large; an effect the other way counts as inactive or inconclusive.

What was measured:
[1] = target: Aldehyde dehydrogenase, mitochondrial (Homo sapiens) (UniProt P05091); assay: qHTS for Inhibitors of the Aldehyde Dehydrogenase Family (ALDH2) Primary screen (AID 2061308); note: nearly all actives have a fitted effect of over 55% in size
[2] = target: Retinaldehyde dehydrogenase 3 (Homo sapiens) (UniProt P47895); assay: qHTS for Inhibitors of the Aldehyde Dehydrogenase Family (ALDH1A3) Primary screen (AID 2061315)
[3] = BET inhibitor-based combinations targeting novel dependencies in MECOM-rearranged (r) AML: MV-4-11 cell line (AID 2202233); note: potency is the fitted concentration of half-maximal effect; nearly all actives have a fitted effect of over 45% in size
Outline: (§1)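 Luminescent ATP readout (CellTiter-Glo, 15 min at room temperature) after 48 hr drug exposure gave viability. Dose-response curves, normalized to DMSO and empty-well controls, were summarized as area under the curve and its mean-centred Z-score.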

[4] = BET inhibitor-based combinations targeting novel dependencies in MECOM-rearranged (r) AML: HNT-34 cell line (AID 2202234); note: nearly all actives have a fitted effect of over 35% in size; note: potency is the fitted concentration of half-maximal effect
Outline: as §1

[5] = BET inhibitor-based combinations targeting novel dependencies in MECOM-rearranged (r) AML: UCSD-AML1 cell line (AID 2202235); note: nearly all actives have a fitted effect of over 40% in size; note: potency is the fitted concentration of half-maximal effect
Outline: as §1

[6] = BET inhibitor-based combinations targeting novel dependencies in MECOM-rearranged (r) AML: AML-191 cell line (AID 2202236; note: nearly all actives have a fitted effect of over 35% in size; note: potency is the fitted concentration of half-maximal effect)
Outline: (§2)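 Luminescent ATP readout (CellTiter-Glo) after 48 hr drug exposure gives viability. Curves span 11 concentrations and are normalized to DMSO and empty wells. Activity is reported as area under the curve and its Z-transform within each cell line.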

[7] = BET inhibitor-based combinations targeting novel dependencies in MECOM-rearranged (r) AML: AML-194 cell line (AID 2202237; note: potency is the fitted concentration of half-maximal effect; nearly all actives have a fitted effect of over 40% in size)
Outline: as §2

[8] = BET inhibitor-based combinations targeting novel dependencies in MECOM-rearranged (r) AML: SET-2 cell line (AID 2202231); settings: SET-2 AML cells viability, CellTiter-Glo luminescence, 48 h; viability: active compounds read low, concentration not given here; note: nearly all actives have a fitted effect of over 35% in size; note: potency is the fitted concentration of half-maximal effect
Outline: as §2

[9] = BET inhibitor-based combinations targeting novel dependencies in MECOM-rearranged (r) AML: OCI-AML3 cell line (AID 2202232); settings: Potency: OCI-AML3 viability; note: nearly all actives have a fitted effect of over 35% in size; note: potency is the fitted concentration of half-maximal effect
Outline: as §2

In the case of CC(O)(CC(=O)O)CC(=O)O[C@@H]1[C@@H](O)[C@H](OCCc2ccccc2)O[C@H](CO)[C@H]1O (some centres undefined), the Potency [1] is reported as “inactive” and the Potency [2] is reported as “inactive”.

In the case of C=C1C(=O)O[C@@H]2C[C@@]3(C)C[C@@H](O)C[C@H](C)C3=C[C@H]12, the Potency [1] is reported as “inactive” and the Potency [2] is reported as “inactive”.

With COc1cc(C(C)=O)ccc1O[C@@H]1O[C@H](CO[C@@H]2OC[C@@H](O)[C@H](O)[C@H]2O)[C@@H](O)[C@H](O)[C@H]1O the Potency [1] was “inactive” and the Potency [2] was “inactive”.

In the case of CCOc1ccc2nc(SCCN3CCOCC3)[nH]c2c1, the Potency [1] is reported as “inactive” and the Potency [2] is reported as “inactive”.

For NC(=O)c1cnc(NCCc2ccc(O)c(Cl)c2)nc1NCc1ccccc1, the Potency [1] was “inactive” and the Potency [2] was “inactive”.

For C=C1CC[C@]2(C(=O)O[C@@H]3O[C@H](CO)[C@@H](O)[C@H](O)[C@H]3O)CC[C@]3(C)C(=CCC4[C@@]5(C)C[C@H](O)[C@@H](O[C@@H]6O[C@H](C(=O)O)[C@@H](O)[C@H](O)[C@H]6O)[C@](C)(C=O)C5CC[C@]43C)C2C1 (some centres undefined), the Potency [1] was “inactive” and the Potency [2] was “inactive”.

With OC[C@H]1O[C@@H](Oc2ccccc2)[C@H](O)[C@@H](O)[C@@H]1O the Potency [1] was “inactive” and the Potency [2] was “inactive”.

With O=C(C1=CCN2c3c(cccc31)OC[C@H]2CN1CCOCC1)c1cccc2ccccc12 the Potency [1] was “inactive” and the Potency [2] was “inactive”.

With CC1(C)CC[C@]2(C(=O)OC3OC(CO)C(O)C(O)C3O)CC[C@]3(C)C(=CCC4[C@@]5(C)C[C@@H](O)[C@H](OC6OC(C(=O)O)C(O)C(O)C6O)C(C)(C)C5CC[C@]43C)[C@@H]2C1 (some centres undefined) the Potency [1] was “inactive” and the Potency [2] was “inactive”.

In the case of CC(C)CCC(=O)CC1c2ccccc2C(=O)N1c1ccc2ccc(Cl)nc2n1 (centres undefined), the Potency [1] is reported as “inactive” and the Potency [2] is reported as “inactive”.

With O=C(O)CCc1cccc(O[C@@H]2O[C@H](CO)[C@@H](O)[C@H](O)[C@H]2O)c1O the Potency [1] was “inactive” and the Potency [2] was “inactive”.

With CC(C)C1=CC2C(CC[C@]2(C)O)[C@](C)(O)CC1 (some centres undefined) the Potency [1] was “inactive” and the Potency [2] was “inactive”.

In the case of C=C(C)C(=O)O[C@H]1C[C@@](C)(OC(C)=O)[C@@]2(O)CC[C@@](C)(O)[C@H](OC(C)=O)[C@@]23OC(=O)C(COC)=C13, the Potency [1] is reported as “inactive” and the Potency [2] is reported as “inactive”.

For C[C@H](NC(=O)CCc1nc2ccccc2c(=O)[nH]1)c1ccccc1, the Potency [1] was “inactive” and the Potency [2] was “inactive”.

For O=C(Nc1ccc(N2C(=O)[C@@H]3[C@H](C2=O)[C@@H]2C=C[C@H]3C2)c(Cl)c1)c1ccccn1, the Potency [1] was “inactive” and the Potency [2] was “inactive”.

With COc1ccc([C@H]2Cc3cccc(O)c3C(=O)O2)cc1 the Potency [1] was “inactive” and the Potency [2] was “inactive”.

In the case of O=C(O[C@H]1[C@@H]2C=CO[C@@H](O[C@@H]3O[C@H](CO)[C@@H](O)[C@H](O)[C@H]3O)[C@@H]2[C@@]2(CO)O[C@@H]12)c1ccc(O)cc1, the Potency [1] is reported as “inactive” and the Potency [2] is reported as “inactive”.

In the case of Cc1cc(Cn2cnc3c2CC(C(=O)O)N(C(=O)C(c2ccccc2)c2ccccc2)C3)ccc1N(C)C (centres undefined), the Potency [1] is reported as “inactive” and the Potency [2] is reported as “inactive”.

In the case of O=C(Nc1c(-c2cccs2)nc2ccccn12)c1ccc(Cl)cc1, the Potency [1] is reported as “inactive” and the Potency [2] is reported as “inactive”.

For C/C=C(\C)C(=O)O[C@@H]1[C@@H](C)[C@]2(O)[C@@H]3C=C(C)C(=O)[C@H]3CC(CO)=C[C@H]2C2C(C)(C)[C@@]21OC(=O)C(C)CC (some centres undefined), the Potency [1] was “inactive” and the Potency [2] was “inactive”.

For C=CC/C=C\C/C=C\CCCCCCCc1cccc(O)c1C(=O)O, the Potency [1] was “inactive” and the Potency [2] was “inactive”.

Compound C/C=C(\C)C(=O)O[C@@H]1CC2[C@@H](CC=C3C[C@@H](O[C@H]4C[C@H](OC)[C@H](O[C@H]5C[C@H](OC)[C@H](O[C@@H]6O[C@H](C)[C@@H](O[C@H]7C[C@H](OC)[C@H](O[C@@H]8O[C@H](CO)[C@@H](O)[C@H](O)[C@H]8O)[C@@H](C)O7)[C@H](OC)[C@H]6O)[C@@H](C)O5)[C@@H](C)O4)CC[C@@]32C)[C@@]2(O)CC[C@H](C(C)=O)[C@@]12C (some centres undefined) has an activity change, negative = inhibition [1] of 12% [at 11.2 µM] and an activity change, negative = inhibition [2] of 11% [at 11.2 µM].

With CC12CCC(OC3OC(CO)C(O)C(O)C3OC3OC(CO)C(O)C(O)C3O)CC1CCC1C2CCC2(C)/C(=C3/COC(=O)C3)CCC12O (centres undefined) the Potency [1] was “inactive” and the Potency [2] was “inactive”.

In the case of C=C(C)C(O)COc1ccc(CC(=O)O)cc1 (centres undefined), the Potency [1] is reported as “inactive” and the Potency [2] is reported as “inactive”.

For COC1(CC(C)C)NC(=O)C(O)(Cc2ccccc2)NC1=O (centres undefined), the Potency [1] was “inactive” and the Potency [2] was “inactive”.

With O=C1NC(Cc2ccccc2)C(=O)N2CCCC12 (centres undefined) the Potency [1] was “inactive” and the Potency [2] was “inactive”.

With CCN1CCC[C@@H]1CNC(=O)c1ccc2c(c1)NC(=O)c1cccc(C)c1S2 the Potency [1] was “inactive” and the Potency [2] was “inactive”.

With C=C1C[C@]23C[C@H]1CC[C@H]2[C@]1(C)CC[C@H](O)[C@@](C)(C(=O)O)[C@H]1[C@@H]3C(=O)O the Potency [1] was “inactive” and the Potency [2] was “inactive”.

For CC(=O)N[C@H](Cc1c[nH]c2ccccc12)C(=O)OCc1cc(C(F)(F)F)cc(C(F)(F)F)c1, the Potency [1] was “inactive” and the Potency [2] was “inactive”.

For CC12CC(O)C(O)C=C1c1cc(O)cc(O)c1C(=O)O2 (centres undefined), the Potency [1] was “inactive” and the Potency [2] was “inactive”.

For CC1CC(=O)C2=C(O1)OC1(C)CCC3C(C)(C)C4OC4C(=O)C3(C)C1C2 (centres undefined), the Potency [1] was “inactive” and the Potency [2] was “inactive”.

With C[C@]1(OC(=O)/C=C/c2ccccc2)C[C@@H](O)[C@]2(O)C=CO[C@@H](O[C@@H]3O[C@H](CO)[C@@H](O)[C@H](O)[C@H]3O)[C@@H]21 the Potency [1] was “inactive” and the Potency [2] was “inactive”.

In the case of Cc1onc(-c2c(F)cccc2Cl)c1C(=O)N[C@@H]1C(=O)N2[C@@H]1SC(C)(C)[C@@H]2C(=O)O, the Potency [1] is reported as “inactive” and the Potency [2] is reported as “inactive”.

For CCn1nnnc1NCc1ccc(C(C)C)cc1, the Potency [1] was “inactive” and the Potency [2] was “inactive”.

With C/C(=C\CCC(C)(O)c1ccc(C)cc1)C(=O)O (centres undefined) the Potency [1] was “inactive” and the Potency [2] was “inactive”.

With C/C=C/C=C/C=C/C(=O)O[C@@H]1C=C(CO)C(O)(C(=O)O)[C@@]2(C)CCCC(C)(C)[C@H]12 (some centres undefined) the Potency [1] was “inactive” and the Potency [2] was “inactive”.

In the case of Cc1cc(C(=O)Nc2cc(Oc3ccc4nc(NC(=O)C5CC5)cn4n3)ccc2C)n(C)n1, the Potency [1] is reported as “inactive”, the Potency [2] is reported as “inactive” and the Potency [3] is reported as 14800 nM (active). The Potency [4] was 1320 nM (active), the Potency [5] was 9340 nM (active) and the Potency [6] was 6610 nM (active). The Potency [7] was 9340 nM (active).

For C#Cc1cccc(Nc2ncnc3cc(OC)c(OCCCCCCC(=O)NO)cc23)c1, the Potency [1] was “inactive”, the Potency [2] was “inactive” and the Potency [8] was 1480 nM (active). The Potency [9] was 1050 nM (active), the Potency [3] was 296 nM (active) and the Potency [4] was 934 nM (active). The Potency [6] was 1050 nM (active) and the Potency [7] was 2090 nM (active).

With O=C(c1cncc(Br)c1)N1CCC(N2CCCC2)CC1 the Potency [1] was “inactive”, the Potency [2] was “inactive” and the viability [8] was 113%. The Potency [9] was “inactive”, the Potency [4] was “inactive” and the Potency [5] was “inactive”. For the same compound, the Potency [6] was “inactive”.
